Tests used:
Assay in all cases: DAPPL (digital affinity profiling via proximity ligation, sequencing); 10 mM Tris-HCl pH 7.5, 50 mM NaCl, 1 mM DTT, 4% glycerol, room temperature, 30 min; GST-TFs on glutathione beads, 16-mer random dsDNA library, 0.1% formaldehyde crosslink after washing; high values mean tight binding
FEV = molecular target: T1, FEV (Homo sapiens, UniProt Q99581 1-238); details: protein: recombinant; tags: N-terminal GST; dsDNA, one strand shown
T1 sequence: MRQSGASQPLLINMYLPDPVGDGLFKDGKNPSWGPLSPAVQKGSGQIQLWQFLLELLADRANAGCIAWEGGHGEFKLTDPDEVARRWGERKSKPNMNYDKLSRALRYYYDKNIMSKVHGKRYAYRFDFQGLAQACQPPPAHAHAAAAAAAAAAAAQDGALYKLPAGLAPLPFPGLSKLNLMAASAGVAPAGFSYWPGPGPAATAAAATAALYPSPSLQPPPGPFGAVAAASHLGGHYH
Method in brief: (§1)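 Pools of DNA-barcoded human transcription factors, expressed in yeast as GST fusions on glutathione beads and combined with a tag-only sample, were incubated with 200 nmole of a 16-mer random double-stranded DNA library. Incubation took 30 min at room temperature in Tris/NaCl/DTT/glycerol buffer and was followed by washing, 0.1% formaldehyde crosslinking, proximity ligation (BsaI/T4 ligase, 1 h, 37 °C), PCR amplification and sequencing on an Illumina NextSeq500. Binding signal is the ratio of a hexamer's read frequency for a factor to its frequency for the tag-only sample.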

ETV5 = ETV5 (Homo sapiens, UniProt P41161 1-510); details: protein: recombinant; tags: N-terminal GST; dsDNA, one strand shown
Method in brief: as §1

HSF1 = HSF1 (Homo sapiens, UniProt Q00613 1-529); details: protein: recombinant; tags: N-terminal GST; chain copies: 3; dsDNA, one strand shown
Method in brief: as §1

SPIC = molecular target: T2, SPIC (Homo sapiens, UniProt Q8N5J4 1-248); details: protein: recombinant; tags: N-terminal GST; dsDNA, one strand shown
T2 sequence: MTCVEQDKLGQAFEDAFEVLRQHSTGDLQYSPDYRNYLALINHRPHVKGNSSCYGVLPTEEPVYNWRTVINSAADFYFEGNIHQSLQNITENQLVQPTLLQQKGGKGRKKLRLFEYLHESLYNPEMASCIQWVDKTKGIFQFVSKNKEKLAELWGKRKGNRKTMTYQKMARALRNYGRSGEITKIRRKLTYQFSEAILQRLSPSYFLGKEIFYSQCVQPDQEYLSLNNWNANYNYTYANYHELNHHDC
Method in brief: as §1

ELF4 = ELF4 (Homo sapiens, UniProt Q99607 1-663); details: protein: recombinant; tags: N-terminal GST; dsDNA, one strand shown
Method in brief: as §1

ELK4 = molecular target: T3, ELK4 (Homo sapiens, UniProt P28324-2 1-405); details: protein: recombinant; tags: N-terminal GST; dsDNA, one strand shown
T3 sequence: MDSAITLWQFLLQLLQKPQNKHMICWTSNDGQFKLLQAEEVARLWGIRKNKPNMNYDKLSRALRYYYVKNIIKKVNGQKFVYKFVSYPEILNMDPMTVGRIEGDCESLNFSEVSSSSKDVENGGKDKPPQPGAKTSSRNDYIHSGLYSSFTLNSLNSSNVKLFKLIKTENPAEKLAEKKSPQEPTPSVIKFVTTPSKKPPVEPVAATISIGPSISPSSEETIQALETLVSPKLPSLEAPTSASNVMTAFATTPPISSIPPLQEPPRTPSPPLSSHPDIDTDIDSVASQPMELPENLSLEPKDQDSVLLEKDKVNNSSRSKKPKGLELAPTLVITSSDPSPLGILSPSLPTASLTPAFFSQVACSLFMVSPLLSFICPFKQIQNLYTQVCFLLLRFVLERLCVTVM
Method in brief: as §1

ETV2 = molecular target: T4, ETV2 (Homo sapiens, UniProt O00321 1-342); details: protein: recombinant; tags: N-terminal GST; dsDNA, one strand shown
T4 sequence: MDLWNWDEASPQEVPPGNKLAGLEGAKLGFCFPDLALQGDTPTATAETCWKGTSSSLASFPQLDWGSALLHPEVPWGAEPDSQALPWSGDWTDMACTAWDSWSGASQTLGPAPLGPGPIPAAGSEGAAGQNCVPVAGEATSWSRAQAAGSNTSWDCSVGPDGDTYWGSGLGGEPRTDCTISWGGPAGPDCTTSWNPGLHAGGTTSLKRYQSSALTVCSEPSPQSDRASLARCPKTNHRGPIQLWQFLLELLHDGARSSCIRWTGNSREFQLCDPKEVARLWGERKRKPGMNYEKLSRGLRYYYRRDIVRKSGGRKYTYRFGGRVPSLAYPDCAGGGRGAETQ
Method in brief: as §1

ELF3 = molecular target: T5, ELF3 (Homo sapiens, UniProt P78545 1-371); details: protein: recombinant; tags: N-terminal GST; dsDNA, one strand shown
T5 sequence: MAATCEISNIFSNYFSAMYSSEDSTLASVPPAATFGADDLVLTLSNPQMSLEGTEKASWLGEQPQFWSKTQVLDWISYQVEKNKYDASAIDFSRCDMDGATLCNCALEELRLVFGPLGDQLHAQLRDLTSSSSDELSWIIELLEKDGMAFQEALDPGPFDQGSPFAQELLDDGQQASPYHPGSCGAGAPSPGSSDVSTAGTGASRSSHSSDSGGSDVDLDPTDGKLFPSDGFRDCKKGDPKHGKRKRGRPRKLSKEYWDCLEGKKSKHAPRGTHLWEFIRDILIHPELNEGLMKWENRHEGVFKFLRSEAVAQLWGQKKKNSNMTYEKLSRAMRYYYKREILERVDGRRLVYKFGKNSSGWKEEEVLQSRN
Method in brief: as §1

CRX = CRX (Homo sapiens, UniProt O43186 1-299); details: protein: recombinant; tags: N-terminal GST; dsDNA, one strand shown
Method in brief: as §1

ETV1 = ETV1 (Homo sapiens, UniProt P50549 1-477); details: protein: recombinant; tags: N-terminal GST; dsDNA, one strand shown
Method in brief: as §1

ETV5, sequence (P41161 whole entry): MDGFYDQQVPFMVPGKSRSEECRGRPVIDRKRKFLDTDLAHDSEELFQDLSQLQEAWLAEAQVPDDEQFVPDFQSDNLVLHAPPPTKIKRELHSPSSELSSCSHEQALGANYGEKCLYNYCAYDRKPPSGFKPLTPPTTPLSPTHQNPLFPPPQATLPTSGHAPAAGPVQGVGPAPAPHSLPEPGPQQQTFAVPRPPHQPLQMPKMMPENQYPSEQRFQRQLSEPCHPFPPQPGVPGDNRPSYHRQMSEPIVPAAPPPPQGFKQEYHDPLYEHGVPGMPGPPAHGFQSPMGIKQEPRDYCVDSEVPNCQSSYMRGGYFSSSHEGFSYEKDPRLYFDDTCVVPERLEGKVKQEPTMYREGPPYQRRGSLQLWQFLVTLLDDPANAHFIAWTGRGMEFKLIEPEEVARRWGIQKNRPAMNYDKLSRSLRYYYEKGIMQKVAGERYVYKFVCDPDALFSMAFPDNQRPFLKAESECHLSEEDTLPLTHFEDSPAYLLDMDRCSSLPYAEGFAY
HSF1, sequence (Q00613 whole entry): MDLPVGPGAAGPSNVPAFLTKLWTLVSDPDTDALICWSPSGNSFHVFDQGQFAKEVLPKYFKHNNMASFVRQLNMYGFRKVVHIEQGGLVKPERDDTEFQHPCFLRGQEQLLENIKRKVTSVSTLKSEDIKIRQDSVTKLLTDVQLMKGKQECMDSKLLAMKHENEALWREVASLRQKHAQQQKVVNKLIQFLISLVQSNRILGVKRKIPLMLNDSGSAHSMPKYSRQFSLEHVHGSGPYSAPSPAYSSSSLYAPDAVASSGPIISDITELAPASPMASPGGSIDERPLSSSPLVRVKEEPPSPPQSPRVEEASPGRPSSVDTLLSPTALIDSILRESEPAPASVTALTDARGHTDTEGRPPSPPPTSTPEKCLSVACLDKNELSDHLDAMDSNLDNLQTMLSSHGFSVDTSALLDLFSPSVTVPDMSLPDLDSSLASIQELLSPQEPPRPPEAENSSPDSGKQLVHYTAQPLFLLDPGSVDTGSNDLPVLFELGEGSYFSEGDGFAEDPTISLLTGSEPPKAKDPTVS
CRX, sequence (O43186 whole entry): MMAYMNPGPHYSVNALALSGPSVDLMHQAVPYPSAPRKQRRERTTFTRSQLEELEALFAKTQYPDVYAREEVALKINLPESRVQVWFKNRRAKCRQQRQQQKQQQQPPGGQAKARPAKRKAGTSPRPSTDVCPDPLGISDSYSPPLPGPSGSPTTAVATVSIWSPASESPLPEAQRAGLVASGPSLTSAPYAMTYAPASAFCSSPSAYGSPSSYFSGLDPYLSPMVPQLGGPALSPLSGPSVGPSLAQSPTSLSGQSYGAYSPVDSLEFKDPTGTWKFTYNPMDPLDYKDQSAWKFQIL
ETV1, sequence (P50549 whole entry): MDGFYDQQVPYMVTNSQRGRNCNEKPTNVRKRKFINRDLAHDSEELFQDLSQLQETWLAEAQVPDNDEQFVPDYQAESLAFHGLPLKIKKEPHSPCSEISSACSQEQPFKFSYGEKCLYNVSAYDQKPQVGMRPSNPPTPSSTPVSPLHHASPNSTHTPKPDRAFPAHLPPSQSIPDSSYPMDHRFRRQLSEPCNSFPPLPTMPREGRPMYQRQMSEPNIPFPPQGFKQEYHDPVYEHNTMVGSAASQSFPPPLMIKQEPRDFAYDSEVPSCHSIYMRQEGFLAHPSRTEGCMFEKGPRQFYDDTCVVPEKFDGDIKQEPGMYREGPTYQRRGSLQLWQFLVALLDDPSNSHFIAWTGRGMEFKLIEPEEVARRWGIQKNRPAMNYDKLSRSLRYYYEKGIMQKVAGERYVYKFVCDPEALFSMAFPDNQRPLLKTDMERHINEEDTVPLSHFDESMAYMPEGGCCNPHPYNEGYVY
ELF4, sequence (Q99607 whole entry): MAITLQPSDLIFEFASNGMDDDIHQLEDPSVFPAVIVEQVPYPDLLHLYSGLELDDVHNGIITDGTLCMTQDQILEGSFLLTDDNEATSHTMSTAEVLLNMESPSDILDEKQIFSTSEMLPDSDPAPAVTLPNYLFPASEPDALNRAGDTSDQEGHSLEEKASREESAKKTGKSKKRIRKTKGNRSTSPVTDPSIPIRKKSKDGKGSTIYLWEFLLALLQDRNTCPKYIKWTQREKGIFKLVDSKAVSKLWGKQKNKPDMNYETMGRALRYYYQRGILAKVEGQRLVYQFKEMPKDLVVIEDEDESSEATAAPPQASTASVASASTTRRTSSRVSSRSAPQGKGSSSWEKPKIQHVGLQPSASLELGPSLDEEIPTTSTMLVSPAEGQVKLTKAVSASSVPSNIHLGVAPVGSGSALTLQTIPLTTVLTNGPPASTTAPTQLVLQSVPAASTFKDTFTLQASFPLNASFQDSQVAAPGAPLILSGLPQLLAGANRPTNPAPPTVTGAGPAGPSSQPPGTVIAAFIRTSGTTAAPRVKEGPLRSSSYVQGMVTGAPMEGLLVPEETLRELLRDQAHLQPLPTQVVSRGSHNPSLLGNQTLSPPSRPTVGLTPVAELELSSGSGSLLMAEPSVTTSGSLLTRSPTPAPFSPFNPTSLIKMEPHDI

For ATAGTA, the binding signal (FEV) was 1.16 fold enrichment (6-mer frequency, TF over GST control), the binding signal (ETV5) was 1.18 fold enrichment (6-mer frequency, TF over GST control) and the binding signal (HSF1) was 1.16 fold enrichment (6-mer frequency, TF over GST control). For the same sequence, the binding signal (SPIC) was 1.29 fold enrichment (6-mer frequency, TF over GST control), the binding signal (ELF4) was 1.16 fold enrichment (6-mer frequency, TF over GST control) and the binding signal (ELK4) was 1.24 fold enrichment (6-mer frequency, TF over GST control). For the same sequence, the binding signal (ETV2) was 1.34 fold enrichment (6-mer frequency, TF over GST control), the binding signal (ELF3) was 1.2 fold enrichment (6-mer frequency, TF over GST control) and the binding signal (CRX) was 1.24 fold enrichment (6-mer frequency, TF over GST control). The binding signal (ETV1) was 1.13 fold enrichment (6-mer frequency, TF over GST control).

In the case of CCTGAT, the binding signal (FEV) is reported as 1.32 fold enrichment (6-mer frequency, TF over GST control), the binding signal (ETV5) is reported as 1.49 fold enrichment (6-mer frequency, TF over GST control) and the binding signal (HSF1) is reported as 1.32 fold enrichment (6-mer frequency, TF over GST control). The binding signal (SPIC) was 1.42 fold enrichment (6-mer frequency, TF over GST control), the binding signal (ELF4) was 1.59 fold enrichment (6-mer frequency, TF over GST control) and the binding signal (ELK4) was 1.5 fold enrichment (6-mer frequency, TF over GST control). For the same sequence, the binding signal (ETV2) was 1.55 fold enrichment (6-mer frequency, TF over GST control), the binding signal (ELF3) was 1.34 fold enrichment (6-mer frequency, TF over GST control) and the binding signal (CRX) was 1.44 fold enrichment (6-mer frequency, TF over GST control). The binding signal (ETV1) was 1.46 fold enrichment (6-mer frequency, TF over GST control).

CTTGTA was tested, and the binding signal (FEV) was 1.32 fold enrichment (6-mer frequency, TF over GST control), the binding signal (ETV5) was 1.33 fold enrichment (6-mer frequency, TF over GST control) and the binding signal (HSF1) was 1.34 fold enrichment (6-mer frequency, TF over GST control). For the same sequence, the binding signal (SPIC) was 1.22 fold enrichment (6-mer frequency, TF over GST control), the binding signal (ELF4) was 1.37 fold enrichment (6-mer frequency, TF over GST control) and the binding signal (ELK4) was 1.64 fold enrichment (6-mer frequency, TF over GST control). For the same sequence, the binding signal (ETV2) was 1.41 fold enrichment (6-mer frequency, TF over GST control), the binding signal (ELF3) was 1.27 fold enrichment (6-mer frequency, TF over GST control) and the binding signal (CRX) was 1.27 fold enrichment (6-mer frequency, TF over GST control). For the same sequence, the binding signal (ETV1) was 1.41 fold enrichment (6-mer frequency, TF over GST control).

For ATACAA, the binding signal (FEV) was 1.09 fold enrichment (6-mer frequency, TF over GST control), the binding signal (ETV5) was 1.15 fold enrichment (6-mer frequency, TF over GST control) and the binding signal (HSF1) was 1.03 fold enrichment (6-mer frequency, TF over GST control). The binding signal (SPIC) was 1.06 fold enrichment (6-mer frequency, TF over GST control), the binding signal (ELF4) was 1.17 fold enrichment (6-mer frequency, TF over GST control) and the binding signal (ELK4) was 1.08 fold enrichment (6-mer frequency, TF over GST control). The binding signal (ETV2) was 1.04 fold enrichment (6-mer frequency, TF over GST control), the binding signal (ELF3) was 1.16 fold enrichment (6-mer frequency, TF over GST control) and the binding signal (CRX) was 1.07 fold enrichment (6-mer frequency, TF over GST control). For the same sequence, the binding signal (ETV1) was 1.13 fold enrichment (6-mer frequency, TF over GST control).

With TATATC the binding signal (FEV) was 1.58 fold enrichment (6-mer frequency, TF over GST control), the binding signal (ETV5) was 1.6 fold enrichment (6-mer frequency, TF over GST control) and the binding signal (HSF1) was 1.33 fold enrichment (6-mer frequency, TF over GST control). For the same sequence, the binding signal (SPIC) was 1.67 fold enrichment (6-mer frequency, TF over GST control), the binding signal (ELF4) was 1.58 fold enrichment (6-mer frequency, TF over GST control) and the binding signal (ELK4) was 1.53 fold enrichment (6-mer frequency, TF over GST control). For the same sequence, the binding signal (ETV2) was 1.54 fold enrichment (6-mer frequency, TF over GST control), the binding signal (ELF3) was 1.36 fold enrichment (6-mer frequency, TF over GST control) and the binding signal (CRX) was 1.67 fold enrichment (6-mer frequency, TF over GST control). For the same sequence, the binding signal (ETV1) was 1.54 fold enrichment (6-mer frequency, TF over GST control).

TTTTTC was tested, and the binding signal (FEV) was 1.19 fold enrichment (6-mer frequency, TF over GST control), the binding signal (ETV5) was 1.27 fold enrichment (6-mer frequency, TF over GST control) and the binding signal (HSF1) was 1.44 fold enrichment (6-mer frequency, TF over GST control). The binding signal (SPIC) was 1.11 fold enrichment (6-mer frequency, TF over GST control), the binding signal (ELF4) was 1.32 fold enrichment (6-mer frequency, TF over GST control) and the binding signal (ELK4) was 1.16 fold enrichment (6-mer frequency, TF over GST control). The binding signal (ETV2) was 1.24 fold enrichment (6-mer frequency, TF over GST control), the binding signal (ELF3) was 1.26 fold enrichment (6-mer frequency, TF over GST control) and the binding signal (CRX) was 1.09 fold enrichment (6-mer frequency, TF over GST control). The binding signal (ETV1) was 1.21 fold enrichment (6-mer frequency, TF over GST control).

For ACGCTA, the binding signal (FEV) was 1.13 fold enrichment (6-mer frequency, TF over GST control), the binding signal (ETV5) was 1.17 fold enrichment (6-mer frequency, TF over GST control) and the binding signal (HSF1) was 1.12 fold enrichment (6-mer frequency, TF over GST control). The binding signal (SPIC) was 1.09 fold enrichment (6-mer frequency, TF over GST control), the binding signal (ELF4) was 1.25 fold enrichment (6-mer frequency, TF over GST control) and the binding signal (ELK4) was 1.06 fold enrichment (6-mer frequency, TF over GST control). For the same sequence, the binding signal (ETV2) was 1.28 fold enrichment (6-mer frequency, TF over GST control), the binding signal (ELF3) was 1.17 fold enrichment (6-mer frequency, TF over GST control) and the binding signal (CRX) was 1.18 fold enrichment (6-mer frequency, TF over GST control). The binding signal (ETV1) was 1.09 fold enrichment (6-mer frequency, TF over GST control).

With CTACCT the binding signal (FEV) was 1.3 fold enrichment (6-mer frequency, TF over GST control), the binding signal (ETV5) was 1.36 fold enrichment (6-mer frequency, TF over GST control) and the binding signal (HSF1) was 1.15 fold enrichment (6-mer frequency, TF over GST control). For the same sequence, the binding signal (SPIC) was 1.38 fold enrichment (6-mer frequency, TF over GST control), the binding signal (ELF4) was 1.46 fold enrichment (6-mer frequency, TF over GST control) and the binding signal (ELK4) was 1.36 fold enrichment (6-mer frequency, TF over GST control). The binding signal (ETV2) was 1.54 fold enrichment (6-mer frequency, TF over GST control), the binding signal (ELF3) was 1.18 fold enrichment (6-mer frequency, TF over GST control) and the binding signal (CRX) was 1.23 fold enrichment (6-mer frequency, TF over GST control). For the same sequence, the binding signal (ETV1) was 1.54 fold enrichment (6-mer frequency, TF over GST control).

Reference: publication PMC7862700, “An all-to-all approach to the identification of sequence-specific readers for epigenetic DNA modifications on cytosine”
